The campaign covered roughly 39,000 compounds. About 1,500 (3.8%) were called active. For the sample, actives were picked, then their nearest neighbours and some compounds at random.

The test relates to HSkMC (human skeletal muscle cells). The experiment in a line: cytotoxicity call (relative viability < 0.9). The conditions noted are these: 10 µM.
In the case of `Cc1noc(C)c1NC(=O)Nc1ccc2c(c1)CC(=O)N([C@H](C)CO)C[C@H](C)[C@H](CN(C)C(=O)NC(C)C)O2`, the cytotoxicity call was “inactive”.
Turning to `COc1ccc(NC(=O)N(C)C[C@@H]2Oc3c(NC(=O)C4CCOCC4)cccc3C(=O)N([C@@H](C)CO)C[C@@H]2C)cc1`, the cytotoxicity call was “inactive”.
Turning to `C[C@@H]1CN([C@@H](C)CO)C(=O)c2cccc(NC(=O)Nc3cccc4ccccc34)c2O[C@H]1CN(C)S(=O)(=O)c1ccc(F)cc1`, the cytotoxicity call was “inactive”.
In the case of `Cc1ccc2nc([C@H](N)C(C)C)[nH]c2c1`, the cytotoxicity call is “inactive”.
As for `O=C(N[C@@H](c1ccc(-c2ccccc2)cc1)c1cnccn1)C1CCN(CCOc2ccc(F)cc2)CC1`, the cytotoxicity call was “inactive”.
Consider `C[C@H](CO)N1C[C@H](C)[C@H](CN(C)Cc2ccc(C(F)(F)F)cc2)Oc2c(NC(=O)c3ccc(-c4nccs4)cc3)cccc2C1=O`, for which the cytotoxicity call was “inactive”.
For `COc1ccc(CN(C)C[C@H]2Oc3ccc(NC(=O)Nc4ccc(C(F)(F)F)cc4)cc3C(=O)N([C@@H](C)CO)C[C@H]2C)cc1` the value was “active”.
Turning to `NCC[C@H]1CC[C@H](NC(=O)c2ccccc2F)[C@H](CO)O1`, the cytotoxicity call is “inactive”.
In the case of `C[C@H](CO)N1C[C@H](C)[C@@H](CN(C)S(=O)(=O)c2ccc(Cl)cc2)OCCCC[C@H](C)Oc2ccc(NC(=O)c3ccccc3)cc2C1=O`, the cytotoxicity call is “inactive”.
To `O=C(C[C@H]1C[C@@H]2c3cc(NC(=O)Nc4ccc(C(F)(F)F)cc4)ccc3O[C@@H]2[C@@H](CO)O1)NCc1ccc(Cl)cc1` belongs “inactive”; to `C[C@H](CO)N1C[C@H](C)[C@H](CN(C)Cc2ccc(C(=O)Nc3ccccc3N)cc2)Oc2ccc(NC(=O)C3CCCCC3)cc2C1=O`, “inactive”; to `C[C@@H]1CN([C@@H](C)CO)C(=O)c2cc(NS(=O)(=O)c3ccc(Cl)cc3)ccc2O[C@@H](C)CCCCO[C@H]1CN(C)CC1CCCCC1`, “inactive”.
With `C[C@@H]1CCCCO[C@H](CN(C)C(=O)c2ccccc2)[C@@H](C)CN([C@H](C)CO)C(=O)c2cc(NC(=O)C3CCCCC3)ccc2O1`, the cytotoxicity call was “inactive”.
`CCN1C(C)(C)CC(Oc2ccc(C(=O)Nc3ccc(NC(=O)Nc4cc(C(C)(C)C)on4)cc3)nc2)CC1(C)C`: the cytotoxicity call is “active”.
With `CN1CCN(Cc2ccc(NC(=O)Nc3ccc(Oc4cc(NC(=O)C5CC5)ncn4)cc3)cc2C(F)(F)F)CC1`, the cytotoxicity call was “active”.
For `C[C@H](CO)N1C[C@H](C)[C@H](CN(C)Cc2ccc(Oc3ccccc3)cc2)Oc2ccc(NS(=O)(=O)c3ccc(F)cc3)cc2CC1=O` the value was “active”.
For `C[C@@H]1CN([C@@H](C)CO)C(=O)c2cccc(NC(=O)C3CCOCC3)c2O[C@H]1CN(C)Cc1ccncc1` the value was “inactive”; for `Cc1ccc(S(=O)(=O)Nc2ccc3c(c2)C(=O)N([C@@H](C)CO)C[C@H](C)[C@H](CN(C)S(=O)(=O)c2cn(C)cn2)O3)cc1`, “inactive”.
Consider `Cc1noc(C)c1S(=O)(=O)Nc1ccc2c(c1)C(=O)N([C@H](C)CO)C[C@@H](C)[C@@H](CN(C)C)OCCCC[C@H](C)O2`, for which the cytotoxicity call is “inactive”.
As for `CC[C@@H](C)n1ncn(-c2ccc(N3CCN(c4ccc(OC[C@H]5CO[C@](Cn6cncn6)(c6ccc(Cl)cc6Cl)O5)cc4)CC3)cc2)c1=O`, the cytotoxicity call is “inactive”.
In the case of `C[C@H](CO)N1C[C@H](C)[C@@H](CN(C)C(=O)Nc2ccc(C(C)(C)C)cc2)OCc2cn(nn2)CCCC1=O`, the cytotoxicity call was “inactive”.
As to `COc1ccc2c3c([nH]c2c1)[C@@H](CO)N(Cc1ccc(cc1)Cl)C[C@]13CCN(CC1)Cc1nccs1`, the cytotoxicity call was “inactive”.
In the case of `COc1ccc2[nH]c(=O)[nH]c(=O)c2c1`, the cytotoxicity call is “inactive”.
As for `COc1cccc(S(=O)(=O)Nc2ccc3c(c2)OC[C@@H](C)N(C(=O)Cc2cccnc2)C[C@H](C)[C@@H](OC)CN(C)C3=O)c1`, the cytotoxicity call is “inactive”.
For the molecule `CCC(=O)Nc1ccc2c(c1)C(=O)N(C)C[C@@H](OC)[C@H](C)CN(C(=O)CN1CCOCC1)[C@H](C)CO2`, the cytotoxicity call is “inactive”.
Take `C[C@H](CO)N1C[C@H](C)[C@@H](CN(C)S(=O)(=O)c2ccc(Cl)cc2)Oc2ccc(N(C)C)cc2C1=O`: the cytotoxicity call was “inactive”.
Consider `Cc1ccc(S(=O)(=O)Nc2ccc3c(c2)C(=O)N([C@H](C)CO)C[C@@H](C)[C@H](CN(C)C(=O)Nc2ccc(F)cc2)OCCCC[C@@H](C)O3)cc1`, for which the cytotoxicity call is “active”.
As to `C[C@@H]1CN([C@H](C)CO)C(=O)Cc2cc(NC(=O)C3CC3)ccc2O[C@@H]1CN(C)C(=O)Nc1ccc2c(c1)OCO2`, the cytotoxicity call is “inactive”.
Consider `C[C@@H]1CN([C@H](C)CO)C(=O)c2c(c3ccccc3n2C)-c2ccccc2CO[C@@H]1CN(C)C(=O)[C@H](C)c1ccccc1`, for which the cytotoxicity call was “active”.
For `C[C@H](CO)N1C[C@H](C)[C@H](CN(C)Cc2ccc(Oc3ccccc3)cc2)Oc2ccc(NS(=O)(=O)c3ccccc3)cc2CC1=O`, the cytotoxicity call is “inactive”.
For `O=C1O[C@@H](c2ccccc2)[C@@H](c2ccccc2)N2[C@@H](c3ccc(OCCO)cc3)[C@]3(C(=O)Nc4ccc(C#CC5(O)CCCCCC5)cc43)[C@@H](C(=O)Nc3nc4ccccc4s3)[C@H]12` the value was “inactive”.
Regarding `COc1ccc(CNC(=O)[C@H](c2ccc(C)cc2)N(Cc2cccs2)C(=O)c2ccc3c(c2)OCCO3)cc1`, the cytotoxicity call was “active”.
Regarding `C[C@H]1CN([C@@H](C)CO)C(=O)Cc2cc(NC(=O)Nc3ccc(C(F)(F)F)cc3)ccc2O[C@H]1CN(C)Cc1ccc2c(c1)OCO2`, the cytotoxicity call was “active”.
Take `C[C@@H]1CN([C@@H](C)CO)C(=O)Cc2cc(NS(=O)(=O)c3ccc(Cl)cc3)ccc2O[C@H]1CN(C)Cc1ccc(Cl)c(Cl)c1`: the cytotoxicity call was “active”.
With `C[C@H]1CCCCO[C@@H](CN(C)S(=O)(=O)c2ccc(F)cc2)[C@@H](C)CN([C@@H](C)CO)C(=O)c2cc(NS(=O)(=O)c3cn(C)cn3)ccc2O1`, the cytotoxicity call is “inactive”.
Turning to `O=C(CN1CCOCC1)NCC[C@H]1CC[C@H](NC(=O)c2ccccc2F)[C@@H](CO)O1`, the cytotoxicity call is “inactive”.
As to `Cc1ccc(S(=O)(=O)Nc2ccc3c(c2)C(=O)N([C@H](C)CO)C[C@H](C)[C@@H](CN(C)Cc2ccc(Cl)c(Cl)c2)OCCCC[C@H](C)O3)cc1`, the cytotoxicity call was “inactive”.
On to `C[C@H](CO)N1C[C@H](C)[C@H](CN(C)C(=O)c2ccccc2)OCCCC[C@H](C)Oc2ccc(NC(=O)NC3CCCCC3)cc2C1=O`, for which the cytotoxicity call was “inactive”.
Take `CN1C(=O)c2cc(NC(=O)C3CCCC3)ccc2OC[C@H]2O[C@@H](CC(=O)NCCc3ccncc3)CC[C@@H]21`: the cytotoxicity call was “inactive”.
For `CO[C@@H]1CN(C)C(=O)c2cc(NS(=O)(=O)CC(F)(F)F)ccc2OC[C@@H](C)N(C(=O)NC(C)C)C[C@@H]1C` the value was “inactive”; for `C[C@@H]1CCCCO[C@@H](CN(C)Cc2ccc3c(c2)OCO3)[C@H](C)CN([C@@H](C)CO)C(=O)c2cc(NC(=O)Nc3ccc(C(F)(F)F)cc3)ccc2O1`, “active”; for `COc1ccc(CN(C)C[C@@H]2OCCCC[C@H](C)Oc3ccc(NC(=O)Nc4ccc(C(F)(F)F)cc4)cc3C(=O)N([C@H](C)CO)C[C@@H]2C)cc1`, “active”.
For the molecule `COc1ccc(CN(C)C[C@H]2Oc3ccc(NC(=O)C4CC4)cc3CC(=O)N([C@@H](C)CO)C[C@H]2C)cc1`, the cytotoxicity call was “inactive”.
For the molecule `C[C@H](CO)N1C[C@H](C)[C@H](CN(C)C(=O)NC2CCCCC2)OCCCC[C@H](C)Oc2ccc(NC(=O)Nc3ccc4c(c3)OCO4)cc2C1=O`, the cytotoxicity call was “inactive”.
Consider `Cc1noc(C)c1NC(=O)Nc1cccc2c1O[C@@H](CN(C)C(=O)Nc1ccc(C(F)(F)F)cc1)[C@H](C)CN([C@H](C)CO)C2=O`, for which the cytotoxicity call was “inactive”.
Turning to `C[C@@H]1CN([C@H](C)CO)C(=O)c2cc(NC(=O)Nc3ccc(C(F)(F)F)cc3)ccc2O[C@@H](C)CCCCO[C@@H]1CN(C)C(=O)Nc1cccc2ccccc12`, the cytotoxicity call is “inactive”.
As to `C[C@H]1CN([C@@H](C)CO)C(=O)Cc2cc(NS(C)(=O)=O)ccc2O[C@@H]1CN(C)C(=O)Nc1ccc2c(c1)OCO2`, the cytotoxicity call was “inactive”.
`COc1ccc2c3c([nH]c2c1)[C@@H](CO)N(C[C@]13CN(Cc2cc(on2)-c2ccccc2)C1)C(=O)Nc1ccc(cc1)F`: the cytotoxicity call is “inactive”.
Turning to `C=CCC[C@@H](Cc1ccc(F)cc1)C(=O)OC[C@@H](NC(=O)[C@H](CC=C)CC(=O)N(CCO)Cc1ccccc1)c1ccccc1`, the cytotoxicity call was “inactive”.
To `C[C@@H]1CN([C@@H](C)CO)C(=O)Cc2cc(NS(=O)(=O)c3ccc(F)cc3)ccc2O[C@H]1CN(C)Cc1ccc(Oc2ccccc2)cc1` belongs “inactive”; to `C[C@H](CO)N1C[C@H](C)[C@@H](CN(C)C(=O)Nc2ccc(C(F)(F)F)cc2)OCCCC[C@H](C)Oc2ccc(NS(=O)(=O)c3ccccc3)cc2C1=O`, “inactive”; to `C/C=C(/C)C(=O)O[C@H]1[C@@H](OC(C)=O)[C@@]2(CO)[C@@H](O)C[C@@]3(C)C(=CC[C@H]4[C@@]5(C)CC[C@@H](O[C@H]6O[C@H](C(=O)O)[C@@H](O[C@H]7O[C@@H](CO)[C@@H](O)[C@@H](O)[C@@H]7O)[C@@H](O)[C@@H]6O[C@H]6O[C@@H](CO)[C@@H](O)[C@@H](O)[C@@H]6O)[C@@](C)(CO)[C@@H]5CC[C@]43C)[C@@H]2CC1(C)C`, “active”.
For `C[C@H]1CN([C@@H](C)CO)C(=O)c2cc(NC(=O)C3CCCCC3)ccc2O[C@H]1CN(C)Cc1ccc(-c2ccccc2)cc1` the value was “inactive”; for `C[C@@H]1CN([C@H](C)CO)C(=O)c2cccc(NC(=O)Nc3ccc(C(F)(F)F)cc3)c2O[C@H]1CN(C)C(=O)Nc1cccc2ccccc12`, “inactive”.
In the case of `C[C@@H]1CCCCO[C@H](CN(C)S(=O)(=O)c2ccccc2)[C@H](C)CN([C@@H](C)CO)C(=O)c2cc(NS(=O)(=O)c3ccc(Cl)cc3)ccc2O1`, the cytotoxicity call was “inactive”.
With `Cc1noc(C)c1NC(=O)N(C)C[C@H]1OCCCC[C@@H](C)Oc2ccc(NS(=O)(=O)c3cccs3)cc2C(=O)N([C@@H](C)CO)C[C@H]1C`, the cytotoxicity call is “inactive”.
With `CCNC(=O)c1cc2c(c(-c3cccc(-c4cccc(F)c4)c3)n1)[C@H](CCO)N([S@@](=O)C(C)(C)C)C2`, the cytotoxicity call was “inactive”.
Turning to `c1ccc(-c2cccs2)cc1`, the cytotoxicity call was “inactive”.
In the case of `Cc1noc(C)c1NC(=O)Nc1ccc2c(c1)C(=O)N([C@@H](C)CO)C[C@H](C)[C@H](CN(C)C(=O)Nc1ccc(C(F)(F)F)cc1)OCCCC[C@H](C)O2`, the cytotoxicity call was “inactive”.
With `Cc1noc(C)c1S(=O)(=O)N(C)C[C@@H]1Oc2ccc(NC(=O)C3CC3)cc2CC(=O)N([C@@H](C)CO)C[C@H]1C`, the cytotoxicity call was “inactive”.
Regarding `O=C1OCc2cc(-n3cnnn3)ccc21`, the cytotoxicity call was “inactive”.
`C[C@@H]1CCCCO[C@H](CN(C)C(=O)c2ccncc2)[C@H](C)CN([C@H](C)CO)C(=O)c2cc(NS(=O)(=O)c3cn(C)cn3)ccc2O1`: the cytotoxicity call is “inactive”.
Regarding `COc1ccc(S(=O)(=O)Nc2ccc3c(c2)C(=O)N([C@H](C)CO)C[C@H](C)[C@@H](CN(C)Cc2ccc(Cl)c(Cl)c2)O3)cc1`, the cytotoxicity call is “inactive”.
On to `C[C@H]1CCCCO[C@H](CN(C)Cc2ccc(C(=O)O)cc2)[C@@H](C)CN([C@@H](C)CO)C(=O)c2cc(NC(=O)C3CCCCC3)ccc2O1`, for which the cytotoxicity call is “inactive”.

(Values after the antibiotic and cytotoxicity screens of Wong et al. (2023).)
